High-throughput results: PubChem BioAssay, National Center for Advancing Translational Sciences (NCATS)
Hits are enriched below; roughly 2.4% of the tested compounds scored in any of these assays.
TDP1 block: blocks human tyrosyl-DNA phosphodiesterase 1 | Q9NUW8 | recombinant TDP1, AlphaScreen DNA substrate cleavage | Potency, µM (highest dose often 130 µM), inactives show top-dose activity change, negative = inhibition, most hits filed as inhibitors | 350,000 tested, 0.28% active | AID 485290; also: % is scaled to controls: 0 for no effect and ±100 for the full control effect; nearly all actives have a fitted effect of over 40% in size
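AlphaScreen read-out: signal falls as enzyme removes the 3' tyrosine-FITC from a 5'-biotinylated DNA oligo (15 nM, 5 min, RT). Enzyme was E. coli-made recombinant Tdp1 at 1 nM, exposed to compound for 15 min beforehand; beads 10 ug/ml, 10 min.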
Pol iota inh: inhibitors of human DNA polymerase iota | Q9UNA4 | 390,000 tested, 1% active | Pol iota fluorescent replication assay, 10 min | AID 588590 | Potency, µM (top dose mostly 115 µM), without a hit: top-dose activity, negative = inhibition, hits mostly inhibitors
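Fluorescent replication assay read twice, at 0 min and 10 min after adding 50 nM (final) substrate. Enzyme (10 nM) and compounds were first incubated 15 min at room temperature; enzyme-free buffer wells were negative controls.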
Pol kappa inh: DNA polymerase kappa (human) inhibition; Q9UBT6; purified Pol kappa, fluorescent DNA synthesis assay, 10 min; Potency, µM (highest dose often 107 µM), for the others: at the highest dose activity, negative = inhibition, usual class: inhibitors; 400,000 tested, 0.53% active; also: % is scaled to controls: 0 for no effect and ±100 for the full control effect
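Here, compound and 10 nM enzyme are combined for 15 min at room temperature; adding 50 nM substrate (final) starts DNA synthesis, tracked by fluorescence at 0 and 10 min against buffer-only wells.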
FEN1 inhibitor: human FEN1 inhibition. P39748. Recombinant FEN1 flap cleavage, fluorescence, 15 min. Potency, µM (series often up to 114 µM), without a hit: top-dose activity change, negative = inhibition, usual class: inhibitors. 390,000 tested, 0.35% active. AID 588795; also: % is scaled to controls: 0 for no effect and ±100 for the full control effect; nearly all actives have a fitted effect of over 65% in size
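Quantitative HTS format: each compound was titrated, incubated with 10 nM nuclease for 15 min at room temperature, then challenged with flap substrate at 50 nM final. Signal change over 15 min gave concentration–effect curves.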
Pol beta inh: inhibitors of human DNA polymerase beta; P06746; Pol beta primer extension/strand displacement, fluorescence kinetic; Potency, µM (titrated, usually from 114 µM), for inactives: top-dose activity change, negative = inhibition, hits mostly inhibitors; 340,000 tested, 1.3% active; AID 485314; also: % is scaled to controls: 0 for no effect and ±100 for the full control effect
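Enzyme-only controls used 10 nM Pol beta; buffer lacking enzyme served as negative control. Compound preincubated 15 min, then 50 nM substrate added; 0 and 10 min reads at room temperature.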
Pol eta inh: inhibitors of human DNA polymerase eta | Q9Y253 | recombinant Pol eta, fluorescent DNA replication assay | 390,000 tested, 1.2% active | AID 588591 | Potency, µM (doses to about 114 µM), without a hit: top-dose activity change, negative = inhibition, hits mostly inhibitors; also: % is scaled to controls: 0 for no effect and ±100 for the full control effect
Target sequence (Q9Y253 whole entry, looked up): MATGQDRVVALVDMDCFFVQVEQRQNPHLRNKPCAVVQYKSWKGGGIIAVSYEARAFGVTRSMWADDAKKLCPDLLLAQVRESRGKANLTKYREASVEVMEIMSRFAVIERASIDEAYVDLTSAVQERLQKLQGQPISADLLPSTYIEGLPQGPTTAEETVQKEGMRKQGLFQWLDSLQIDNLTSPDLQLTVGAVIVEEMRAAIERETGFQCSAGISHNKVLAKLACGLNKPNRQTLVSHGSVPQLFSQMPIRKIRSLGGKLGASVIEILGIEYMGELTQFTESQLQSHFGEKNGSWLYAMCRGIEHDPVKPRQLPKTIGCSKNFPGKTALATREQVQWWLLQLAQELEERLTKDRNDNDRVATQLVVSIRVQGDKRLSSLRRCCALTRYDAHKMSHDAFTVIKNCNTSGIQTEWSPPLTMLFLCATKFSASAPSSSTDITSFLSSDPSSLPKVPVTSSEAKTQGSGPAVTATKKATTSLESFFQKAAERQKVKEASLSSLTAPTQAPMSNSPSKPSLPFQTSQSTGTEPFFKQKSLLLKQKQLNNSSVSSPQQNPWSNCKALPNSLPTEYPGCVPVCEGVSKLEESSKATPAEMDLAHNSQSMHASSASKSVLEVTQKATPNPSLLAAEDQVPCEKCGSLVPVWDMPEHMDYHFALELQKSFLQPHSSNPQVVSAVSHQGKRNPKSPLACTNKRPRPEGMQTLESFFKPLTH
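Fluorescent replication assay: 50 nM final substrate added after a 15 min room-temperature compound preincubation with 10 nM enzyme. Signal taken at 0 min and again at 10 min.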
* marks the source's active call; other numbers are inactive results; ? = inconclusive; · = no result shown; ! = not active in a repeat; [ ] = another dose, or the depositor's remark. Calls follow the shape of the dose curve; as a rule, active = well fitted curve in the direction sought with a large enough effect; inconclusive = small, poorly fitted or top-dose-only effect, or another doubt; inactive = no such curve, though single readings can be large; an effect the other way counts as inactive or inconclusive. Potency is read from the fitted curve at half-maximal effect.

SMILES | TDP1 block | Pol iota inh | Pol kappa inh | FEN1 inhibitor | Pol beta inh | Pol eta inh
CCN(CC)C(=O)N1CCN(/[N+]([O-])=N/Oc2ccc([N+](=O)[O-])cc2[N+](=O)[O-])CC1 | · | ? | 0% | ? | · | ·
COc1ccc(F)c(Cn2cnc3c(cnn3C(C)(C)C)c2=O)c1Cl | · | 2% | -10% | -10% | · | ·
CN(C)c1ccc(C(=C2c3ccccc3-c3ccccc32)c2ccc(N(C)C)cc2)cc1 | · | 13% | -1% | -5% | · | ·
CC(C)OC(=O)C1Cc2ccccc2CN1S(=O)(=O)c1cccs1 (configuration not stated) | · | ? | -31% | 6% | 32µM* | ?
CCCc1ccc(O)c(N=Cc2cc(Br)cc(OCC)c2O)c1 | 8% | ? | -24% | 2% | 20µM* | -11%
O=C1CCc2cc(S(=O)(=O)Nc3ccc(Cl)c(Cl)c3)ccc2N1 | 1% | · | · | · | · | ·
COc1ccc(N=C2NC(=O)/C(=C\c3ccco3)S2)cc1 | 0% | 40µM* | ? | -16% | 20µM* | ?
CCc1ccc(-n2c(=O)c3c4c(sc3n(CC(=O)NCCCOC)c2=O)CCCC4)cc1 | 5% | -10% | -4% | 4% | 0% | -1%
Cc1[nH]c2ccccc2c1C(=O)CNc1ccc(Br)cc1 | · | ? | -20% | -31% | · | ·
O=C1CCC[C@@H]2C[C@@]3(C[C@@H]4CCN1[C@H]24)Nc1ccccc1NC3=NC1CCCCC1 | · | 8% | -5% | -4% | · | ·
NS(=O)(=O)c1ccc(N/N=C/c2ccccc2C(=O)O)c([N+](=O)[O-])c1 | 4% | 58% | -18% | -2% | 1% | -5%
COc1ccccc1/C=C/C=N/n1c(-c2n[nH]c3c2CCC3)n[nH]c1=S | 4% | 26% | -27% | -7% | 7.9µM* | ?
O=C(N/N=C/c1cccc(O)c1)NC1CCCCC1 | 5% | 49% | -3% | -3% | -1% | 7%
O=C(Nc1ccc(C(=O)N2CCN(c3ccccn3)CC2)cc1)c1ccc(Br)o1 | -10% | ? | -22% | 19% | · | -5%
CCOC(=O)C1CCN(C(c2cccc(F)c2)c2c(O)cc(C)n(CCOC)c2=O)CC1 (configuration not stated) | 0% | -3% | 0%[60.1 µM] | 8% | 2% | -15%
COC(=O)NC(/C=C/c1ccccc1)[C@]1(C(C)=O)CCCC1=O (some centres not stated) | 9%[21 µM] | · | · | · | · | ·
CC(=O)Oc1cc(O)c2c(=O)c(OC(C)=O)c(-c3ccc(OC(C)=O)c(OC(C)=O)c3)oc2c1 | · | 8.9µM* | 7.1µM* | 2.8µM* | · | 2.8µM*
C=C(C)C(=O)Nc1cccc(C2=NOC3(C2)C[C@H](C(N)=O)N(C(=O)CC#N)C3)c1 (some centres not stated) | -8% | ? | ? | -11% | 35µM* | 20µM*
COC(=O)CCC(=O)OC1(C)C(=O)C=C2C=C(C3CC3)N(CCCCO)C=C2C1=O (configuration not stated) | 6%[12.3 µM] | 25µM* | -30% | -4% | -2% | 7%
Cc1ccc(-c2nc(NC(=O)CSc3cc(C)c4ccccc4n3)ns2)cc1 | -1% | -10% | -22% | ? | 8.9µM* | ?
CCOC(=O)CCC(=O)N(CCN(C(=O)CCC(=O)OCC)c1ccccc1)c1ccccc1 | 0% | 15% | -5% | -6% | 42% | -16%
O=C1c2cccnc2-c2ncccc21 | 5% | 13% | -5% | -11% | 0% | -9%
CC(C)(C)OC(=O)NCc1nnc(-c2cc3ccccc3[nH]2)o1 | 0% | · | · | · | · | ·
Cc1ccc2c(c1)c1nnc(SCC(=O)Nc3ccccc3C(F)(F)F)nc1n2CC(=O)O | 5% | 31% | 7% | -2% | 2% | -8%
N#C/C(=C/c1ccc(O)c(O)c1)c1nc2ccccc2[nH]1 | · | ? | 10µM* | ? | ? | 3.2µM*
SMILES | TDP1 block | Pol iota inh | Pol kappa inh | FEN1 inhibitor | Pol beta inh | Pol eta inh
CC(=O)O[C@](C)(CCC=C(C)C)C1CC=C(C)CC1 (some centres not stated) | 12%[56.1 µM] | · | -7%[60.1 µM] | · | · | ·
COc1cc(/C=C2\SC(=S)N(NC(=O)c3ccc(O)cc3)C2=O)ccc1O | · | 50µM* | ? | ? | 13µM* | ?
CN(C)c1ccc(/C=C2\SC(=O)N(CCc3nnc(N)s3)C2=O)cc1 | · | 50µM* | -18% | 2% | ? | -11%
Cc1ccc(C2=NN=C(NC(=O)CSc3nnc4c5ccccc5n(C)c4n3)SC2)cc1 | 3% | -17% | -7% | 3% | 35µM* | ?
O=C1NC(=O)C(c2ccccc2[N+](=O)[O-])=C1Nc1ccc(O)c(Cl)c1 | 5%[56.1 µM] | 28µM*! | 11µM*! | -11% | 11µM* | ?
O=C(CSc1nc2c(oc3ccccc32)c(=O)[nH]1)Nc1cccc(Cl)c1 | -6% | ? | -34% | -16% | 71µM* | -13%
Cc1ccc(N2C(=O)/C(=C\c3ccco3)SC2=S)cc1 | -4% | ? | 79µM* | -1% | 45µM* | ?
Cc1nnc(NC(=O)CSc2nnc(-c3ccco3)n2C(C)C)s1 | 1% | 84% | -5% | 4% | -7% | -7%
CCCc1nc2ccccc2n1CC(O)COc1ccc(C(=O)OC)cc1 (configuration not stated) | 5% | 8% | -9% | -12% | 10% | -6%
NS(=O)(=O)c1ccc(-c2ccc(/C=C3\C(=O)Nc4cc(Cl)ccc43)o2)cc1 | 4% | ? | -19% | 3% | ? | ?
Cc1c(Cl)cccc1NC(=O)CNc1cccc(S(=O)(=O)N(C)C)c1 | · | 11% | -6% | 2% | 79µM* | -11%
N#C/C(=C\c1ccc(O)c([N+](=O)[O-])c1)c1nc2ccccc2s1 | 9% | ? | -27% | ? | 50µM* | 20µM*
COc1ccc(C2c3c(nc(CCc4ccccc4)[nH]c3=O)Oc3ccc4ccccc4c32)cc1OC (configuration not stated) | 1% | · | · | · | · | ·
CCC1Nc2ncnc(N3CCCCC3)c2N(Cc2ccccc2)C1=O (configuration not stated) | 1% | ? | 2% | 8% | · | 89µM*
CC1Cc2ccccc2C[N+]1(C)CC(=O)c1ccc(I)cc1 (configuration not stated) | · | 4% | -3% | 15% | · | ·
CC(C)=CCC/C(C)=C/CC/C(C)=C/CCC1(C)CCc2cc(O)ccc2O1 (configuration not stated) | · | -4% | -5% | -10% | · | ·
Cc1ccc(S(=O)(=O)/N=C2\C=C(Nc3ccc(O)cc3)C(=O)c3ccccc32)cc1 | 11% | 45µM* | -38% | ? | · | ?
O=C(COC(=O)CSc1ccc(F)cc1)NCc1ccco1 | 4% | -18% | ? | 13% | · | -10%
O=[N+]([O-])c1ccc(/C=C/c2cc(Cl)nc3ccccc23)cc1 | · | 4% | 0% | 3% | · | ·
C[N+](C)(C)c1ccc(/C=C2\C=Cc3ccccc32)cc1 | · | 10% | -2% | 35µM* | · | ·
Cc1ccccc1/C=N/Nc1nc2ccccc2[nH]1 | 9% | 13% | -12% | 9% | 0% | 0%
C=CCNC(=O)/C(=C\c1ccc(Br)cc1)NC(=O)c1ccccc1OC | 3% | -1% | 4% | 1% | 0.14µM* | -12%
COc1ccc(-c2c[n+]3c4n2CCCCC4=C(c2ccc(Br)cc2)C3)cc1 | 14% | ? | -2% | 1% | 25µM* | 1%
Cc1ccc(CNC(=O)CCc2nnc3ccc(N4CCC5(CC4)OCCO5)nn23)cc1 | 2% | ? | 79µM* | -7% | 14% | -13%
